Results on 40 molecules are retold here after PubChem BioAssay (EPA / NIEHS).

Molecules are shown by their SMILES. Records with an inconclusive call do not appear. Activity calls are given as the source filed them. Rule for the calls: active = hit-call score of the fitted dose curve at least 0.9, where 1 is the maximum; inconclusive = response in the unintended direction; inactive = score below 0.9.

Chain of Glucocorticoid receptor (Homo sapiens) (P04150 whole entry, looked up): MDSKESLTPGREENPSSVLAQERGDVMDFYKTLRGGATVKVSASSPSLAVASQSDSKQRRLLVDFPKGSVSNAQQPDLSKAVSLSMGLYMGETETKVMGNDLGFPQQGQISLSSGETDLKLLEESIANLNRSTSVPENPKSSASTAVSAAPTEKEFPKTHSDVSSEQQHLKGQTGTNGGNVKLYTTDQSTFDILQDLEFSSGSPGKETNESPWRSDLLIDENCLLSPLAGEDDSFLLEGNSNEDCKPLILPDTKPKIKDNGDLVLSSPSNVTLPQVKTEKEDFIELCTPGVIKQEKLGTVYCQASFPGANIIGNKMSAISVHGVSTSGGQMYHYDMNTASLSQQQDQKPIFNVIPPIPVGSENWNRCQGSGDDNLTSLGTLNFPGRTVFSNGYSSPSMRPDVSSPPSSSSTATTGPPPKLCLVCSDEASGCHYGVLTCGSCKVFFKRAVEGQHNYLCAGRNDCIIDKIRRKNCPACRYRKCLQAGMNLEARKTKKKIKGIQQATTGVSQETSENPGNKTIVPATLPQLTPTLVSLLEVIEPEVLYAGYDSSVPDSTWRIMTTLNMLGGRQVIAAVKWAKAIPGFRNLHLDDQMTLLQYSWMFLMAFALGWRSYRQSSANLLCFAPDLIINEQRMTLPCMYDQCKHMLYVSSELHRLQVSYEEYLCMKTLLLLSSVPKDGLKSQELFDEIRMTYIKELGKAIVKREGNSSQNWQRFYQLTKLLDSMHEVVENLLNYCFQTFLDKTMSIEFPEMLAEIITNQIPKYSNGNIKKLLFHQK

This experiment addresses Glucocorticoid receptor (Homo sapiens) (UniProt P04150). The experiment in a line: ATG_GR_TRANS: Attagene TRANS-FACTORIAL HepG2 Assay for human Glucocorticoid Receptor (GR) (AID 2282978).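 Note: activators score as hits since higher reporter transcript over DMSO is fitted.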 Particulars: HepG2 Attagene TRANS GR reporter, mRNA transcription. As to the method: ATG_TRANS is a cell-based, multiplexed-readout assay that uses HepG2, a human liver cell line, with measurements taken at 24 hours after chemical dosing in a 24-well plate.ATG_GR_TRANS is one of 30 assay component(s) measured or calculated from the ATG_TRANS assay. It is designed to make measurements of mRNA induction, a form of inducible reporter, as detected with fluorescence intensity signals by Reverse transcription polymerase chain reaction (RT-PCR) and Capillary electrophoresis technology.Data from the assay component ATG_GR_TRANS was analyzed into 1 assay endpoint. This assay endpoint, ATG_GR_TRANS, was analyzed in the positive analysis fitting direction relative to DMSO as the negative control and baseline of activity. Using a type of inducible reporter, measures of mRNA for gain-of-signal activity can be used to understand the reporter gene at the transcription factor-level as they relate to the gene NR3C1. Furthermore, this assay endpoint can be referred to as a primary readout, because this assay has produced multiple assay endpoints where this one serves a reporter gene function. To generalize the intended target to other relatable targets, this assay endpoint is annotated to the nuclear receptor intended target family, where the subfamily is steroidal.
Human liver HepG2 cells are transiently transfected with multiple reporter transcription units (MRTUs) in 6-well plates using FuGene 6 reagent (Roche; 3 ml FuGene/1 mg DNA). The MRTU constructs are regulated by a cis-regulating element (promoter). […] A major difference between the CIS and TRANS system is that in CIS activities of endogenous TFs are measured, whereas the TRANS assay evaluates changes in activities of exogenous, chimeric NR-Gal4 proteins. […] At the end of 24 hour incubation, total RNA was isolated using TriZol reagent (Invitrogen). The isolated RNA is then reverse-transcribed using oligo(dT) primer and Mo-MLV reverse transcriptase (Invitrogen) with DNAse I (Ambion) treatment for 30 min. The one-tenth of the produced cDNA was amplified by PCR using Taq DNA polymerase (Invitrogen) and two reporter sequence-specific primers. The PCR products were fluorescently labeled by primer extension with 6-arboxyfluorescein (6-FAM) 5'-labeled reporter sequence-specific primer (2 min at 95 C, 20 s at 68 C and 10 min at 72 C) and these products were digested with 5U of HpaI (New England Biolabs) for 2h at 37 C. The fragments were purified using Qiaquick PCR columns (Qiagen), analyzed on an ABI 3130xL genetic analyzer (Applied Biosystems) with peak positions identified by using a set of X-rhodamine (ROX)-labeled MapMarker1000 molecular weight standards (BioVentures). The raw capillary electrophoresis data was processed using Attagraph software (Attagene).
Take `O=C1CCCN1CCO`: the call was inactive. Consider `CC(C)(C)C1CCCCC1=O` (stereo not given), for which the molecule was classed as inactive. Still for that read-out and setting: to `CC1(C)S[C@@H]2[C@H](NC(=O)COc3ccccc3)C(=O)N2[C@H]1C(=O)O` belongs “inactive”.

As to `COC(F)(F)C(F)(C(F)(F)F)C(F)(F)F`, the molecule was classed as inactive.

Consider `CCCCC/C=C\CCC=O`, for which the call was inactive.

As for `CNC(=S)NN`, the molecule was classed as inactive.

For the molecule `C=C(C)C(=O)OCCOc1ccccc1`, the molecule was classed as inactive.

Turning to `CCCCCC/C=C\CCCCCCCC(=O)O`, the molecule was classed as inactive.

For the molecule `CCCCCCCCCCCSCC(=O)O`, the call was inactive. Regarding `CCCCCCCC/C=C\CCCCCCCC(=O)O`, the call was inactive. For the molecule `CC(C)CCCCCOC(=O)CCS`, the result was inactive. On the same count and under the same terms, to `OC1CCCCCCCCCCC1` belongs “inactive”.

Take `CC(C)(Oc1ccc(C2CC2(Cl)Cl)cc1)C(=O)O` (stereo not given): the result was inactive. As for `CCCCCCCCO[C@@H]1O[C@H](CO)[C@@H](O)[C@H](O)[C@H]1O`, the molecule was called inactive. For `O=C(O)CC(C(=O)O)C(CC(=O)O)C(=O)O` (stereo not given), the molecule was called inactive.

With `O=c1c2ccccc2oc2ccccc12`, the result was inactive. On the same count and under the same terms, under `O=C(Oc1ccccc1)c1ccc2ccccc2c1O` stands “inactive”; under `CCN(CC)c1ccc(C(=O)c2ccccc2C(=O)O)c(O)c1`, “inactive”; under `Cc1cc(C)c(C(=O)O)c(C)c1`, “inactive”. Still for that read-out and setting: under `CC(C)c1ccc(C#N)cc1` stands “inactive”; under `C=CC(C)(CCC=C(C)C)OC(=O)CC(C)C` (stereo not given), “inactive”.

As to `Nc1ccc2cc3ccccc3cc2c1`, the outcome was inactive. As for `CC(=O)Nc1nnc(S(N)(=O)=O)s1`, the result was inactive. On the same count and under the same terms, to `O=C(Nc1ccccc1)c1ccccc1O` belongs “inactive”. With `CC(=O)OCC(=O)[C@@]12N=C(C)O[C@@H]1C[C@H]1[C@@H]3CCC4=CC(=O)C=C[C@]4(C)[C@H]3[C@@H](O)C[C@@]12C`, the concentration at half-maximal activity (AC50) was 82.7 nM (active). `COC(=O)/C=C\C(=O)O`: the molecule was called inactive. As to `Nc1ccc(Oc2ccc(N)c(N)c2)cc1`, the result was inactive.

For the molecule `Cc1ccc(C2OC[C@@H]3OC(c4ccc(C)cc4)O[C@H]([C@H](O)CO)[C@@H]3O2)cc1` (stereo not given in full), the outcome was inactive. Same read-out and setting: to `CCCCCCOC(=O)C(C)CC` (stereo not given) belongs “inactive”; to `CCCCCCCOC(=O)CCC`, “inactive”. For `Oc1ccc(Cl)cc1Cc1cc(Cl)ccc1O`, the call was inactive.

On to `c1ccc(-c2ccccn2)nc1`, for which the outcome was inactive. Consider `O=C1CCC(=O)N1Cl`, for which the result was inactive. As to `CC(C)c1ccc2cc(C(C)C)ccc2c1`, the result was inactive. In the case of `c1ccc(CCCc2ccncc2)cc1`, the call was inactive.

As for `CCCCC(CC)COC(=O)c1ccccc1O` (stereo not given), the outcome was inactive. Consider `C=CC(=O)OCC(Br)CBr` (stereo not given), for which the result was inactive. Regarding `CCOC(=O)Cc1cccc2ccccc12`, the molecule was called inactive. On to `O=[N+]([O-])C1(Br)COCOC1`, for which the result was inactive. In the case of `CC1(C)O[C@@H]2C[C@H]3[C@@H]4C[C@H](F)C5=CC(=O)C=C[C@]5(C)[C@@]4(F)[C@@H](O)C[C@]3(C)[C@]2(C(=O)CO)O1`, the AC50 was 52.5 nM (active).

What is called AC50 is the midpoint of the concentration-response curve, whichever way the signal moves.
